Compound activity deposited in PubChem by National Center for Advancing Translational Sciences (NCATS).
Compounds with a hit are over-represented: about 11% of the library has one in this group of screens.
PI5P4Ka inh – qHTS for Inhibitors of phosphatidylinositol 5-phosphate 4-kinase (PI5P4K); actives 1.2% (n = 330,000); PI5P4Kalpha enzyme, ADP-Glo luminescence, 60 min; stronger effect = lower value; max response, %; Phosphatidylinositol 5-phosphate 4-kinase type-2 alpha (Homo sapiens), P48426; active means max response of -50% or lower; inconclusive means between -30% and -50%; inactive means -30% or higher; further: value at the top dose of about 77 µM
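Enzyme plus substrate dispensed, test compounds pinned in, then ATP (5 microM final) added. After 60 min at RT, ADP-Glo reagent 1 for 45 min and reagent 2 for 30 min preceded luminescence imaging.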
HP1b binding inh – HTS for Inhibitors of HP1-beta Chromodomain Interactions with Methylated Histone Tails; AlphaScreen HP1-beta / biotin-H3K9me3 peptide binding; Potency, µM (top dose mostly 114 µM), most hits filed as inhibitors; actives 0.56% (n = 390,000); further: nearly all actives have a fitted effect of over 70% in size
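Compound inhibition of the preformed complex between 50 nM HP1-beta and 50 nM biotinylated H3K9me3 peptide was read by AlphaScreen. Buffer was PBS pH 7.4 with 0.01% Tween-20. Incubations ran 30 min at room temperature, with 10 ug/mL donor/acceptor beads.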
JMJD2A Tudor inh – qHTS Assay for Inhibitors of JMJD2A-Tudor Domain. Lysine-specific demethylase 4A (Homo sapiens), O75164. AlphaScreen JMJD2A-Tudor / H3K4me3 peptide binding. Potency, µM (doses to about 114 µM), usual class: inhibitors. actives 4.4% (n = 390,000). AID 504339, 2011; further: nearly all actives have a fitted effect of over 50% in size
G9a inh – qHTS Assay for Inhibitors of Histone Lysine Methyltransferase G9a. actives 8.8% (n = 350,000). G9a H3K9 monomethylation, AlphaScreen, 2 h. AID 504332, 2011. Potency, µM (highest dose often 102 µM), most hits filed as inhibitors. Histone-lysine N-methyltransferase EHMT2 (Homo sapiens), Q96KQ7; further: nearly all actives have a fitted effect of over 75% in size
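G9a (20 nM) preincubated 15 min RT with compounds, then 500 nM biotinylated H3K9 peptide and 20 uM SAM added; 2 h RT reaction. Monomethyl-H3K9 product detected by AlphaScreen with anti-H3K9me1 antibody, streptavidin donor and anti-rabbit IgG acceptor beads.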
BAZ2B block – qHTS Assay for Inhibitors of BAZ2B; Bromodomain adjacent to zinc finger domain protein 2B (Homo sapiens), Q9UIF8; AlphaScreen BAZ2B-H3K14Ac peptide displacement; Potency, µM (top dose mostly 114 µM), usual class: inhibitors; actives 4.4% (n = 360,000); AID 504333, 2011; further: nearly all actives have a fitted effect of over 60% in size
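Complex of BAZ2B and biotin-H3K14Ac (50 nM apiece) forms over 30 min at RT, then faces library compounds up to 110 uM for another 30 min; AlphaScreen beads added, 20 min dark incubation, luminescence read.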
L3MBTL1 inh – qHTS Assay for the Inhibitors of L3MBTL1; AlphaScreen L3MBTL1–H3K9me1 peptide binding; actives 0.66% (n = 230,000); Potency, µM (doses to about 57.1 µM), most hits filed as inhibitors; AID 485360, 2010; Lethal(3)malignant brain tumor-like protein 1 (Homo sapiens), Q9Y468; further: nearly all actives have a fitted effect of over 60% in size
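Read-out is AlphaScreen signal from streptavidin donor and nickel chelate acceptor beads (10 ug/mL final each) bridging L3MBTL1 (50 nM) and biotinylated K9-monomethylated H3(1-15) peptide (75 nM), after 30 min compound exposure at room temperature.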
Large screens that a line does not name were inactive. Unless noted, the call rests on the fitted dose curve; in most records, active means well fitted inhibition curve with a large enough effect; inconclusive means small, poorly fitted or top-dose-only effect; inactive means no such curve, though single readings can be large or run the other way.

Nc1ncnc2c1nc(Br)n2C1O[C@H]2COP(=O)(O)O[C@@H]2C1O (stereo not given in full)	none (no result: PI5P4Ka inh, HP1b binding inh, JMJD2A Tudor inh, BAZ2B block, L3MBTL1 inh)
O=C(c1c(F)c(F)c(F)c(F)c1F)N1CCN(c2cccc(C(F)(F)F)c2)CC1	HP1b binding inh inconclusive, JMJD2A Tudor inh 14.1µM, G9a inh inconclusive, L3MBTL1 inh inconclusive
CC(=N\NC(=O)c1ccccc1)/C(=N/O)C(=O)Nc1ccccc1	BAZ2B block 56.2µM (no result: L3MBTL1 inh)
COc1cc(/C=C/C(=O)OCC(=O)N2CC(=O)Nc3ccccc32)ccc1O	none (no result: L3MBTL1 inh)
Cc1cc(C)c2c(n1)sc1c(=O)n(-c3ccccc3C(F)(F)F)nnc12	none (no result: PI5P4Ka inh, L3MBTL1 inh)
COc1ccc(CCN2C(=O)CN(C3CCCCCC3)C(=O)C2c2ccc(Cl)cc2)cc1OC (stereo not given)	none (no result: PI5P4Ka inh, L3MBTL1 inh)
Cc1ccc(C(=O)Nc2ccccc2C(=O)O)cc1NC(=O)COc1c(C)cccc1C	BAZ2B block 79µM
O=C(NCc1ccco1)c1ccccc1NS(=O)(=O)c1ccc(Cl)s1	JMJD2A Tudor inh inconclusive, G9a inh 20µM, BAZ2B block inconclusive (no result: L3MBTL1 inh)
CCc1cccc(C)c1NC(=O)CCCn1c(C)c2cnn(-c3ccccc3)c(=O)c2c1C	JMJD2A Tudor inh inconclusive (no result: PI5P4Ka inh, L3MBTL1 inh)
CCc1ccc2oc(-c3cc(NC(=O)c4cc([N+](=O)[O-])ccc4N4CCOCC4)ccc3Cl)nc2c1	G9a inh inconclusive, BAZ2B block inconclusive (no result: PI5P4Ka inh, L3MBTL1 inh)
CCC1CCCCN1CCCNC(=O)c1ccc2c(c1)N(Cc1ccc(Cl)cc1)C(=O)c1ccccc1S2(=O)=O (stereo not given)	G9a inh inconclusive (no result: PI5P4Ka inh, L3MBTL1 inh)
COc1ccc(CNS(=O)(=O)c2cnc(N)nc2)c(OC)c1	none (no result: PI5P4Ka inh, L3MBTL1 inh)
O=C(NCc1ccco1)c1ccccc1NS(=O)(=O)c1cccs1	G9a inh inconclusive (no result: PI5P4Ka inh)
O=c1oc2ccccc2n1CCCOc1ccccc1Cl	none (no result: PI5P4Ka inh, L3MBTL1 inh)
Brc1ccc2[nH]c3c(c2c1)CCC3	JMJD2A Tudor inh inconclusive, G9a inh inconclusive, BAZ2B block 50µM
CCCCc1cc(=O)oc2c(C)c(OCc3nn[nH]n3)ccc12	PI5P4Ka inh inconclusive, G9a inh 50µM
Cc1ccc(C(=O)C2=C(O)C(=O)N(Cc3cccnc3)C2c2cccc(Oc3ccccc3)c2)o1 (stereo not given)	none (no result: G9a inh, BAZ2B block, L3MBTL1 inh)
CCN(CC)CCN(C(=O)c1ccc(Br)s1)c1nc2cc3c(cc2s1)OCO3	G9a inh 50µM (no result: BAZ2B block, L3MBTL1 inh)
Cc1ccc(C(=O)C2=C(O)C(=O)N(Cc3cccnc3)C2c2cccc([N+](=O)[O-])c2)o1 (stereo not given)	JMJD2A Tudor inh inconclusive, BAZ2B block inconclusive (no result: G9a inh, L3MBTL1 inh)
CSc1ccc(CNc2ccccn2)cc1	G9a inh 45µM
O=C(Nc1ccc2c(c1)OCO2)c1ccc(N2CCCC2)c([N+](=O)[O-])c1	HP1b binding inh inconclusive, JMJD2A Tudor inh inconclusive, G9a inh 10µM, BAZ2B block 35µM
O=C1CN(C(=O)COc2ccccc2Cl)c2ccccc2N1	G9a inh inconclusive
c1ccc2c(c1)CCOC2CNCCCN1CCCCC1 (stereo not given)	G9a inh 22µM
COc1ccc(NC(=O)c2cccc(N3CCCS3(=O)=O)c2)cc1	none (no result: PI5P4Ka inh, L3MBTL1 inh)
Cc1ccc(C)c(OCCOCCN2CC(C)OC(C)C2)c1C (stereo not given)	HP1b binding inh inconclusive, JMJD2A Tudor inh 1µM, G9a inh 13µM, BAZ2B block 25µM (no result: L3MBTL1 inh)
Cn1c(=O)c2c(ncn2CC(=O)Nc2cccc(Cl)c2Cl)n(C)c1=O	none (no result: PI5P4Ka inh, L3MBTL1 inh)
CCOC(=O)N1C(C)CN(/[N+]([O-])=N/Oc2ccc([N+](=O)[O-])cc2[N+](=O)[O-])CC1C (stereo not given)	none (no result: PI5P4Ka inh, G9a inh, BAZ2B block, L3MBTL1 inh)
CCOC(=O)C1=C(CSc2nc(CC)c(C)cc2C#N)OC(N)=C(C#N)C1c1ccc(OC)cc1 (stereo not given)	JMJD2A Tudor inh 32µM, G9a inh 4.5µM
N#CCC(=O)Nc1ccc(C(=O)OCC(=O)c2ccc3c(c2)OCO3)cc1	none
CSc1cccc(NC(=O)C2CCN(c3ncnc4c3nc3n4CCCCC3)CC2)c1	none (no result: PI5P4Ka inh, L3MBTL1 inh)
